About 83,000 compounds went through this panel and 20% of them were active in at least one assay; those are over-represented in the sample as a whole.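 Results are percent growth after 48 hours of single-concentration exposure. 100 means growth as in untreated cells, lower positive values show inhibition; negative values down to -100 show cell death.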 Calls of active or inactive are those of the source. The calls were made as follows: active = growth percent below 10; inactive = the rest.
Legend:
Assay in all cases: NCI-60 one-dose screen, 48 h (100 = growth as untreated, 0 = no growth, -100 = all killed)
NCI-H23 lung = settings: 10 µM unless noted
NCI-H322M lung = settings: 10 µM unless noted
HOP-62 NSCLC = settings: 10 µM unless noted
NCI-H460 lung = settings: 10 µM unless noted
HOP-92 NSCLC = settings: 10 µM unless noted
NCI-H522 lung = settings: 10 µM
A549/ATCC NSCLC = settings: 10 µM unless noted
786-0 renal = settings: 10 µM unless noted

Measured: growth

COC(=O)c1c2c(c(C)[n+]([O-])c1C)C(=O)C=C(NCc1ccc(F)c(Cl)c1)C2=O
active: NCI-H23 lung -65.9% | NCI-H322M lung -38.9% | HOP-62 NSCLC -51.9% | NCI-H460 lung -38.7% | HOP-92 NSCLC -42.6% | NCI-H522 lung -39.4% | A549/ATCC NSCLC -47.4% | 786-0 renal 3.92%

COc1ccc(/C=C2\SC(=O)N(CN3CCN(c4cc5c(cc4F)c(=O)c(C(=O)O)cn5C4CC4)CC3)C2=O)cc1
inactive: NCI-H23 lung 96.9% | NCI-H322M lung 112% | HOP-62 NSCLC 109% | NCI-H460 lung 104% | HOP-92 NSCLC 101% | NCI-H522 lung 94.2% | A549/ATCC NSCLC 99.4% | 786-0 renal 93.1%

O=C(CC(O)c1ccccc1)Nc1ccccn1 (stereo unspecified)
inactive: NCI-H23 lung 98.6% | NCI-H322M lung 93.3% | HOP-62 NSCLC 103% | NCI-H460 lung 112% | HOP-92 NSCLC 77% | NCI-H522 lung 96% | A549/ATCC NSCLC 95.8% | 786-0 renal 102%

Cc1ccc(S(=O)(=O)N2CCc3ccc(O)c4c3C2Cc2ccc3c(c2-4)OCO3)cc1 (stereo unspecified)
inactive: NCI-H23 lung 26.5% | NCI-H322M lung 53.2% | HOP-62 NSCLC 33.8% | HOP-92 NSCLC 29.1% | A549/ATCC NSCLC 18.1% | 786-0 renal 12.6%
active: NCI-H460 lung 8.45% | NCI-H522 lung -19.8%

COc1ccc(OC2=CC(=O)c3ccc(C)nc3C2=O)cc1
inactive: NCI-H23 lung 65.7% | NCI-H322M lung 102% | HOP-62 NSCLC 89.1% | NCI-H460 lung 86.1% | HOP-92 NSCLC 122% | NCI-H522 lung 55.2% | A549/ATCC NSCLC 96.4% | 786-0 renal 109%

O=C1CCC(N2Cc3c(C#CCCCNC(=O)c4cc5c(o4)C(=O)c4ccccc4C5=O)cccc3C2=O)C(=O)N1 (stereo unspecified)
inactive: HOP-92 NSCLC 52.3% | A549/ATCC NSCLC 30% | 786-0 renal 49.7%
active: NCI-H23 lung -80.1% | NCI-H322M lung -88.2% | HOP-62 NSCLC -65.3% | NCI-H460 lung -82% | NCI-H522 lung -61.2%

CCN(CC)c1ccc2c(c1)OS(=O)(=O)N=C2
inactive: NCI-H23 lung 95.6% | NCI-H322M lung 107% | HOP-62 NSCLC 99.9% | NCI-H460 lung 109% | HOP-92 NSCLC 85.4% | NCI-H522 lung 97.6% | A549/ATCC NSCLC 106% | 786-0 renal 93%

COc1c(O)c2c3c(c1OC)-c1ccccc1CC3N(S(=O)(=O)c1ccc(C)cc1)CC2 (stereo unspecified)
inactive: NCI-H23 lung 41.2% | NCI-H322M lung 53% | HOP-62 NSCLC 41.6% | NCI-H460 lung 23.3% | HOP-92 NSCLC 59.8% | NCI-H522 lung 19.9% | A549/ATCC NSCLC 44.1% | 786-0 renal 75.8%

O=c1[nH]c(=S)c2c(n1CCCO)CCC2
inactive: NCI-H23 lung 99.8% | NCI-H322M lung 108% | HOP-62 NSCLC 104% | NCI-H460 lung 107% | HOP-92 NSCLC 109% | NCI-H522 lung 88.4% | A549/ATCC NSCLC 100% | 786-0 renal 102%

COC(=O)c1c2c(c(C)[n+]([O-])c1C)C(=O)C=C(NCc1cccc(Cl)c1)C2=O
active: NCI-H23 lung -63% | NCI-H322M lung -18.3% | HOP-62 NSCLC -19.8% | NCI-H460 lung -3.61% | HOP-92 NSCLC -32.2% | NCI-H522 lung -63.5% | A549/ATCC NSCLC -49.5% | 786-0 renal 6.87%

COc1ccc(/C=N/OCC(O)CNCc2ccccc2)cc1OC1CCCC1 (stereo unspecified)
inactive: NCI-H23 lung 106% | NCI-H322M lung 97.2% | HOP-62 NSCLC 93.5% | NCI-H460 lung 102% | HOP-92 NSCLC 79.6% | NCI-H522 lung 105% | A549/ATCC NSCLC 93.5% | 786-0 renal 89.5%

COc1cc(/C=N/NC(=O)c2cnn3c2NC(c2ccccc2)C3)cc(OC)c1OC (stereo unspecified)
inactive: NCI-H23 lung 102% | NCI-H322M lung 84% | HOP-62 NSCLC 71.2% | NCI-H460 lung 26.7% | HOP-92 NSCLC 76% | NCI-H522 lung 35.5% | A549/ATCC NSCLC 64.8% | 786-0 renal 88%

Cl.Fc1c[c-]c(-c2ccccn2)c(F)c1.[Pt].c1ccc([PH+](CC[PH+](c2ccccc2)c2ccccc2)c2ccccc2)cc1
active: NCI-H23 lung -77.2% | NCI-H322M lung -98.8% | HOP-62 NSCLC -65.8% | NCI-H460 lung -75.3% | HOP-92 NSCLC -77.4% | NCI-H522 lung -58.4% | A549/ATCC NSCLC -52.9% | 786-0 renal -79.4%

CCOC(=O)c1cnn(CC(O)c2ccc(F)cc2)c1NC(=O)Nc1ccccc1F (stereo unspecified)
inactive: NCI-H23 lung 98.4% | NCI-H322M lung 103% | HOP-62 NSCLC 101% | NCI-H460 lung 105% | HOP-92 NSCLC 102% | NCI-H522 lung 92.2% | A549/ATCC NSCLC 103% | 786-0 renal 90.3%

O=c1oc2ccccc2cc1-c1csc(N/N=C/c2cc3ccccc3nc2Cl)n1
inactive: NCI-H23 lung 99.8% | NCI-H322M lung 103% | HOP-62 NSCLC 109% | NCI-H460 lung 99.7% | HOP-92 NSCLC 97.5% | NCI-H522 lung 93.3% | A549/ATCC NSCLC 92.8% | 786-0 renal 107%

O=C(c1ccc2ncc(-c3nc(NC4CC4)ncc3F)n2c1)N1CCOCC1
inactive: NCI-H23 lung 42.5% | NCI-H322M lung 15.4% | NCI-H522 lung 72.6% | A549/ATCC NSCLC 13.9%
active: HOP-62 NSCLC 7.33% | NCI-H460 lung 4.24% | HOP-92 NSCLC -2.24% | 786-0 renal 9.09%

COc1ccc(/C=N\N2CCOCC2)cc1OC1CCCC1
inactive: NCI-H23 lung 99% | NCI-H322M lung 107% | HOP-62 NSCLC 97% | NCI-H460 lung 105% | HOP-92 NSCLC 93.1% | NCI-H522 lung 95.6% | A549/ATCC NSCLC 99.8% | 786-0 renal 93.6%

CC(=O)OC[C@H](O)[C@@]1(O)CC[C@H]2[C@@H]3CCC4=CC(=O)CC[C@]4(C)[C@H]3[C@@H](O)C[C@@]21C
inactive: NCI-H23 lung 103% | NCI-H322M lung 112% | HOP-62 NSCLC 115% | NCI-H460 lung 97.3% | HOP-92 NSCLC 81.7% | NCI-H522 lung 99.6% | A549/ATCC NSCLC 83.1% | 786-0 renal 104%

O=C1CCC(N2C(=O)c3cccc(NCCOCCOCCNC(=O)c4cc5c(o4)C(=O)c4ccccc4C5=O)c3C2=O)C(=O)N1 (stereo unspecified)
active: NCI-H23 lung -53.9% | NCI-H322M lung -76.6% | HOP-62 NSCLC -58.2% | NCI-H460 lung -81.3% | NCI-H522 lung -55% | A549/ATCC NSCLC -30.2%
inactive: HOP-92 NSCLC 60.4% | 786-0 renal 17.8%

COc1ccc(/C=N/NC(=O)c2cnn(CC(O)Cc3ccccc3)c2N)cc1OC1CCCC1 (stereo unspecified)
inactive: NCI-H23 lung 93.2% | NCI-H322M lung 103% | HOP-62 NSCLC 85.5% | NCI-H460 lung 98.5% | HOP-92 NSCLC 86.5% | NCI-H522 lung 92.7% | A549/ATCC NSCLC 96.3% | 786-0 renal 97.9%

CCCCC(O)Cn1ncc(C(=O)OCC)c1NC(=O)NCc1ccccc1C(F)(F)F (stereo unspecified)
inactive: NCI-H23 lung 98.1% | NCI-H322M lung 105% | HOP-62 NSCLC 93.4% | NCI-H460 lung 103% | HOP-92 NSCLC 84.7% | NCI-H522 lung 88.3% | A549/ATCC NSCLC 89.1% | 786-0 renal 93.2%

CCCCCCCC/C=C\CCCCCCCCOc1cccc(CC(=O)NCC[N+]2(C)CCCCC2)c1
inactive: NCI-H23 lung 71.9% | NCI-H322M lung 92.3% | HOP-62 NSCLC 67% | NCI-H460 lung 40.1% | HOP-92 NSCLC 86.9% | NCI-H522 lung 63% | A549/ATCC NSCLC 82.3% | 786-0 renal 90.4%

COc1ccc(NS(=O)(=O)c2ccc(-c3cnc(C4CC4)o3)cc2)cc1
inactive: NCI-H23 lung 71.9% | NCI-H322M lung 91.8% | HOP-62 NSCLC 54.8% | NCI-H460 lung 33.2% | HOP-92 NSCLC 63% | NCI-H522 lung 51% | A549/ATCC NSCLC 54.7% | 786-0 renal 81.3%

NC(=S)N/N=C1\c2ccccc2-c2c(F)c(F)c(F)c(F)c21
inactive: NCI-H23 lung 72.4% | NCI-H322M lung 93.5% | HOP-62 NSCLC 75.6% | NCI-H460 lung 76.6% | HOP-92 NSCLC 87% | NCI-H522 lung 57.4% | A549/ATCC NSCLC 87.5% | 786-0 renal 88.8%

Cc1cccc2c(=O)c3c(sc12)c(NCCCN)nc1ccccc13
inactive: NCI-H23 lung 47.8% | NCI-H322M lung 43.2% | HOP-92 NSCLC 31.5% | NCI-H522 lung 13.2% | A549/ATCC NSCLC 14.5% | 786-0 renal 52.9%
active: HOP-62 NSCLC 9.12% | NCI-H460 lung -52.7%

CCC12CCC3c4ccc(O)cc4CCC3C1CC(O)C2O (stereo unspecified)
inactive: NCI-H23 lung 68% | NCI-H322M lung 102% | HOP-62 NSCLC 83.2% | NCI-H460 lung 88% | HOP-92 NSCLC 72.3% | NCI-H522 lung 37.4% | A549/ATCC NSCLC 61.7% | 786-0 renal 92.5%

CCN1CCN(c2nc3ccccc3c3c(=O)c4cc(F)ccc4sc23)CC1
inactive: NCI-H23 lung 85.6% | NCI-H322M lung 81.2% | HOP-62 NSCLC 73.2% | NCI-H460 lung 38.5% | HOP-92 NSCLC 40.2% | NCI-H522 lung 76.7% | A549/ATCC NSCLC 58.4% | 786-0 renal 60.6%

COc1ccc(S(=O)(=O)c2ccc(C(N)=O)cc2)cc1NC(=O)c1[nH]c(C)c2c1CCCCC2=O
inactive: NCI-H23 lung 58.7% | NCI-H322M lung 68.5% | HOP-62 NSCLC 38.8% | NCI-H460 lung 70.3% | HOP-92 NSCLC 23.6% | NCI-H522 lung 42.7% | A549/ATCC NSCLC 87.7% | 786-0 renal 60%

COc1ccc(C2=NOC(CC(=O)N(CCO)CCO)C2)cc1OC1CCCC1 (stereo unspecified)
inactive: NCI-H23 lung 99.9% | NCI-H322M lung 107% | HOP-62 NSCLC 102% | NCI-H460 lung 103% | HOP-92 NSCLC 94.1% | NCI-H522 lung 98.3% | A549/ATCC NSCLC 95.5% | 786-0 renal 92.7%

CCCCC1COc2cccc3c(SCC(=O)N(C)c4cccc5ccccc45)cc[n+]1c23 (stereo unspecified)
inactive: NCI-H23 lung 104% | NCI-H322M lung 110% | HOP-62 NSCLC 106% | NCI-H460 lung 107% | HOP-92 NSCLC 105% | NCI-H522 lung 83.5% | A549/ATCC NSCLC 103% | 786-0 renal 98.3%

O=S(=O)(Nc1ccccc1Cl)c1ccc(-c2cnc(C3CC3)o2)cc1
inactive: NCI-H23 lung 39.9% | NCI-H322M lung 42.3% | HOP-62 NSCLC 34.1% | NCI-H460 lung 18% | HOP-92 NSCLC 37.1% | NCI-H522 lung 10.9% | A549/ATCC NSCLC 31.4% | 786-0 renal 51.1%

Cc1ccc(S(=O)(=O)N2CCc3ccc(O)c4c3C2CCc2ccccc2-4)cc1 (stereo unspecified)
inactive: NCI-H23 lung 95.9% | NCI-H322M lung 99.1% | HOP-62 NSCLC 106% | NCI-H460 lung 108% | HOP-92 NSCLC 116% | NCI-H522 lung 82.4% | A549/ATCC NSCLC 102% | 786-0 renal 100%
